# Experimental data: the supplement of paper PMC8253809
# Several values for one entry are separate records, joined by “and”; a condition that tells them apart may be missing. Identical values can stand only once.
# Tests used:
# Assay in all cases: growth inhibition (% activity, log2 RLU normalised to DMSO / staurosporine); higher = more growth inhibition
# Details in all cases: 33 µM
# DIPGX29 = system: DIPGX29 (H3.3 K27M diffuse intrinsic pontine glioma line)
# In short: (§1)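 On Geltrex-coated 384-well plates, pHGG cell lines and H9-derived neural stem cells were grown with approved drugs pinned in at a single final concentration of about 33 μM, in triplicate, for 7 days at 37 °C, 5% CO2. Per-plate normalisation of log2-transformed CellTiter-Glo luminescence to % activity between solvent and positive control wells followed. Each growth-inhibition value is the median over the replicates.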
# DIPGX37 = system: DIPGX37 (H3.3 K27M diffuse intrinsic pontine glioma line)
# In short: as §1
# DIPGX7 = system: DIPGX7 (H3.3 K27M diffuse intrinsic pontine glioma line)
# In short: as §1
# DIPGX9 = system: DIPGX9 (diffuse intrinsic pontine glioma line)
# In short: as §1
# HGGX39 = system: HGGX39 (paediatric high-grade glioma line)
# In short: as §1
# HGGX6 = system: HGGX6 (H3.3 G34R paediatric high-grade glioma line)
# In short: as §1
# HNSC = system: HNSC
# In short: as §1
# SUDIPGIV = system: SUDIPGIV (diffuse intrinsic pontine glioma line)
# In short: as §1
# SUDIPGVI = system: SUDIPGVI (diffuse intrinsic pontine glioma line)
# In short: as §1
# SUDIPGXIII = system: SUDIPGXIII (diffuse intrinsic pontine glioma line)
# In short: as §1
SMILES,growth inhibition (DIPGX29),growth inhibition (DIPGX37),growth inhibition (DIPGX7),growth inhibition (DIPGX9),growth inhibition (HGGX39),growth inhibition (HGGX6),growth inhibition (HNSC),growth inhibition (SUDIPGIV),growth inhibition (SUDIPGVI),growth inhibition (SUDIPGXIII)
CN(CCOc1ccc(CC2SC(=O)NC2=O)cc1)c1ccccn1 (stereo not given),0.694% and -0.307% and -1.83%,3.97% and -0.209% and -2.53%,1.8% and -0.988% and -1.81%,2.03% and 1.11% and 0.786%,1.62% and 0.821% and 0.11%,1.66% and 0.11% and -0.818%,-0.719% and -0.633% and -2.63%,4.42% and -0.944% and -1.21%,1.7% and -0.11% and -0.397%,-15.6% and -1.12%
CC1(C)S[C@@H]2[C@H](NC(=O)C(C(=O)O)c3ccccc3)C(=O)N2[C@H]1C(=O)O (stereo not given in full),0.227%,2.06%,0.432%,0.809%,2.53%,1.87%,0.956%,-0.316%,3.27%,0.516%
CC(=O)S[C@@H]1CC2=CC(=O)CC[C@]2(C)[C@H]2CC[C@@]3(C)[C@@H](CC[C@@]34CCC(=O)O4)[C@H]12,1.45%,4.15%,2.4%,1.65%,4.84%,2.78%,1.61%,1.73%,2.19%,0.862%
Cc1[nH]c(=O)c(C#N)cc1-c1ccncc1,1.05%,4.4%,1.37%,1.64%,3.34%,-0.118%,3.65%,2.63%,4.48%,-1.25%
NC(=O)Cc1cccc(C(=O)c2ccccc2)c1N,-1.79%,-2.49%,-1.26%,-0.361%,-1.73%,0.913%,-2.2%,-3.13%,-0.113%,0.258%
Clc1cccc(Cl)c1NC1=NCCN1,1.49%,-3.42%,1.12%,0.614%,1.32%,0.951%,2.98%,0.943%,-1.83%,-1.09%
c1ccc2c(CC3=NCCN3)cccc2c1,0.509%,1.82%,1.78%,1.2%,4.23%,-1.48%,10%,1.67%,3.03%,1.34%
CN(C)CCc1c[nH]c2ccc(Cn3cncn3)cc12,-0.697%,0.65%,-0.925%,0.553%,1.2%,1.15%,-1.13%,-0.297%,1.51%,-0.819%
CCCCC1=NC2(CCCC2)C(=O)N1Cc1ccc(-c2ccccc2-c2nnn[nH]2)cc1,1.91%,3.8%,1.68%,1.47%,3.35%,3.43%,2.66%,-0.0514%,3.23%,0.582%
COc1c(C)c2c(c(O)c1C/C=C(\C)CCC(=O)OCCN1CCOCC1)C(=O)OC2,17.5%,14.5%,10.6%,15.1%,17.2%,15.1%,65.5%,8.44%,8.42%,7.66%
Cc1ccnc2c1NC(=O)c1cccnc1N2C1CC1,0.291%,2.43%,0.516%,-1.16%,0.921%,-1.94%,2%,1.95%,0.484%,0.637%
CC(NCCc1ccc(O)cc1)C(O)c1ccc(O)cc1 (stereo not given),-0.577%,-0.38%,-0.502%,1.19%,1.54%,-0.151%,-0.0915%,-0.121%,1.63%,-1.5%
C[N+]1(C)[C@@H]2C[C@@H](OC(=O)C(O)(c3cccs3)c3cccs3)C[C@H]1[C@@H]1O[C@@H]12,-2.02%,-0.731%,-2.26%,-2.3%,-2.1%,-0.274%,-3.15%,-1.02%,-2.31%,0.889%
NCCC(O)(P(=O)(O)O)P(=O)(O)O,0.943%,2.91%,2.33%,0.0373%,2.9%,1.86%,2.52%,1.34%,2.52%,0.475%
CCOc1nc2cccc(C(=O)OCc3oc(=O)oc3C)c2n1Cc1ccc(-c2ccccc2-c2noc(=O)[nH]2)cc1,0.179%,-1.86%,1.02%,0.141%,0.998%,-2.04%,16.6%,-1.36%,-4.87%,-1.75%
CC(C)(O/N=C(\C(=O)N[C@@H]1C(=O)N2C(C(=O)[O-])=C(C[n+]3ccccc3)CS[C@H]12)c1csc(N)n1)C(=O)O,-0.082%,3.29%,2.31%,0.416%,1.23%,-0.0518%,1.13%,-0.671%,2.58%,0.376%
NC(=O)N/N=C/c1ccc([N+](=O)[O-])o1,0.652%,0.147%,0.615%,0.733%,1.49%,0.622%,2.46%,-1.17%,1.04%,-0.395%
CS(=O)(=O)c1ccc(C2=C(c3ccccc3)C(=O)OC2)cc1,-1.33%,-0.751%,-1.9%,-1.51%,-1.94%,-2.78%,-3.76%,-4.83%,-0.628%,0.203%
CC1CNc2c(cccc2S(=O)(=O)N[C@@H](CCCNC(=N)N)C(=O)N2CC[C@@H](C)C[C@@H]2C(=O)O)C1 (stereo not given in full),0.0741%,1.59%,-1.49%,0.277%,-0.0474%,-1.28%,12.3%,1.8%,0.243%,-1.66%

SMILES,growth inhibition (DIPGX29),growth inhibition (DIPGX37),growth inhibition (DIPGX7),growth inhibition (DIPGX9),growth inhibition (HGGX39),growth inhibition (HGGX6),growth inhibition (HNSC),growth inhibition (SUDIPGIV),growth inhibition (SUDIPGVI),growth inhibition (SUDIPGXIII)
CCc1nc(N)nc(N)c1-c1ccc(Cl)cc1,16.1%,2.67%,1.94%,4.42%,7.42%,2.78%,6.9%,12.6%,7.22%,4.01%
Cc1nc2n(c(=O)c1CCN1CCC(c3noc4cc(F)ccc34)CC1)CCCC2,2.78%,1.21%,3.37%,1.08%,3.29%,1.84%,0.606%,0.111%,-0.157%,1.25%
CCCCCN(C)CCC(O)(P(=O)(O)O)P(=O)(O)O,-3.97%,2.62%,-1.48%,-0.821%,0.759%,-3.74%,5.06%,-4.22%,-0.622%,0.0777%
Nc1nc2c(ncn2COC(CO)CO)c(=O)[nH]1,-0.593%,2.32%,-1.01%,1.05%,1.32%,1.03%,-1.32%,-0.797%,-0.103%,1.94%
Oc1cc(O)c(Cl)cn1,-1.47%,-1.68%,-1.58%,-0.302%,-2.27%,0.219%,-3.27%,-2.24%,-1.42%,0.7%
CN(C)C(=N)NC(=N)N,-1.21%,-7.32%,-1.41%,-1.73%,-3.04%,-0.131%,-0.258%,-2.86%,-9.44%,-1.47%
N[C@@H](Cc1cc(I)c(Oc2ccc(O)c(I)c2)c(I)c1)C(=O)O,3.32%,3.94%,1.41%,2.64%,5.93%,-3.21%,13.2%,14.9%,10.1%,0.729%
C[C@H]1NC(=O)NC1=O,-0.365%,0.903%,-1.69%,-0.744%,-0.268%,0.316%,-0.248%,-0.465%,1.41%,0.834%
CC[C@]1(O)C[C@@H]2CN(CCc3c([nH]c4ccccc34)[C@@](C(=O)OC)(c3cc4c(cc3OC)N(C)[C@H]3[C@@](O)(C(=O)OC)[C@H](OC(C)=O)[C@]5(CC)C=CCN6CC[C@]43[C@@H]65)C2)C1,13%,14%,13.2%,22%,17.1%,11.5%,55.5%,32%,16.1%,18.3%
Nc1nc(O)c2ncn(CCC(CO)CO)c2n1,-0.633%,1.72%,0.291%,-0.106%,0.105%,-0.242%,0.639%,0.184%,1.56%,0.273%
C[C@H](N[C@@H](CCc1ccccc1)C(=O)O)C(=O)N1CCC[C@H]1C(=O)O,-1.89%,-2.46%,0.194%,-1.9%,-1.61%,-3.59%,-1.1%,-2.75%,-6.88%,-1.42%
COc1ccc(CN(CCN(C)C)c2ccccn2)cc1,-4.36%,-0.213%,-2.04%,-0.968%,2.69%,-3.48%,-2.01%,-2.03%,-1.61%,0.98%
CCOC(=O)c1ccc(N)cc1,-1.1%,0.286%,-0.777%,-2.99%,-1.05%,-1.96%,-1.55%,-0.0558%,-0.0967%,0.467%
COC(=O)C1=C(C)NC(C)=C(C(=O)OCCN(C)Cc2ccccc2)C1c1cccc([N+](=O)[O-])c1 (stereo not given),1.83%,4.39%,2.64%,2.12%,6.81%,0.277%,13%,3.58%,-1.74%,2.92%
OC(CCN1CCCCC1)(c1ccccc1)c1ccccc1,-0.46%,1.3%,-0.768%,-0.762%,-0.68%,0.348%,-1.66%,-1.24%,0.131%,1.07%
CN(C)CCCOc1nn(Cc2ccccc2)c2ccccc12,13.9%,-2.22%,24.6%,5.76%,18.9%,14.8%,40.8%,18.5%,-1.11%,0.197%
S=c1[nH]cnc2nc[nH]c12,20.1%,10.9%,25.3%,10.6%,23.2%,24.2%,58.1%,28.8%,13.4%,18.8%
CN(C)CCCN1c2ccccc2CCc2ccc(Cl)cc21,0.798%,0.768%,0.947%,2.88%,7.81%,0.658%,8.46%,7.66%,3.07%,3.28%
NCCc1c[nH]cn1,-0.622%,0.871%,-1.55%,0.0733%,1.84%,3.55%,-2.23%,0.269%,-0.51%,22.9%
